APEX1 inh – inhibitors of human APE1 endonuclease. P27695. recombinant APE1, TAMRA/BHQ-2 abasic DNA cleavage fluorescence. Potency, µM (top dose mostly 65.8 µM), for inactives: top-dose activity change, negative = inhibition, hits mostly inhibitors. actives 0.35% (n = 350,000);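 note: plate controls were vehicle for no effect and reference inhibitor for full effect; nearly all actives have a fitted effect of over 55% in size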
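Readout is kinetic fluorescence (ex 525, em 598 nm) from cleavage of 50 nM TAMRA/BHQ-2 THF abasic duplex by 0.75 nM APE1, compound added 15 min beforehand at RT.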
BLM inh – Bloom syndrome helicase (human) inhibition; Potency, µM (top dose mostly 56.1 µM), for the others: at the top dose activity change, negative = inhibition, most hits filed as inhibitors; recombinant BLM DNA unwinding, fluorescence dequenching; AID 2528; P54132; actives 0.2% (n = 350,000);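 note: plate controls were vehicle for no effect and no enzyme for full effect; nearly all actives have a fitted effect of over 35% in size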
GCN5L2 inh – inhibitors of human GCN5L2 histone acetyltransferase; GCN5L2 HAT assay, ThioGlo1 CoA-SH fluorescence; Potency, µM (highest dose often 58.9 µM), for inactives: top-dose activity change, negative = inhibition, usual class: inhibitors; actives 0.21% (n = 390,000); AID 504327
Target sequence (Q92830 whole entry, looked up): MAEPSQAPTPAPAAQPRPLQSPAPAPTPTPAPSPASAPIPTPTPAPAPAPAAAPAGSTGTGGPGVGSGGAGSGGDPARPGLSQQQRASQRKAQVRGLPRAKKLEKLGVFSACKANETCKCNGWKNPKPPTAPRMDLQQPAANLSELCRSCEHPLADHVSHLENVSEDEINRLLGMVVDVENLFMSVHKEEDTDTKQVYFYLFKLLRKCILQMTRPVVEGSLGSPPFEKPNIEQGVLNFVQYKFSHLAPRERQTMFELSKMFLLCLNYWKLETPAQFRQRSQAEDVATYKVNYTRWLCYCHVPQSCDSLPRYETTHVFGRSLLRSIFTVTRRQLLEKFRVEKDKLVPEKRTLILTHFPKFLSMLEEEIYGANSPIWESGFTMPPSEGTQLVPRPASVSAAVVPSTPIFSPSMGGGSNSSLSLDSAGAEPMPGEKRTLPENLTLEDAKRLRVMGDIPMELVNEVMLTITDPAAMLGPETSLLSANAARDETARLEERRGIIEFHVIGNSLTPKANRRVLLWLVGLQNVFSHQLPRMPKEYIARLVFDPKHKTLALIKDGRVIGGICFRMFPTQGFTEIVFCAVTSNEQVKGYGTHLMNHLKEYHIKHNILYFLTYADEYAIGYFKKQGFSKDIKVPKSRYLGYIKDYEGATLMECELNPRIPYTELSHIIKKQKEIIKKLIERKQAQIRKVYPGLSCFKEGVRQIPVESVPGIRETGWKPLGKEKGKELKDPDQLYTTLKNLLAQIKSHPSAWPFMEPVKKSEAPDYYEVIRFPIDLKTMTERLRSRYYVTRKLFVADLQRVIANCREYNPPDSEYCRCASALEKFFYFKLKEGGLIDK
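Preincubate 20nM GCN5L2 with compound 15 min, RT → add 50uM ThioGlo1 + 75uM H3(1-25) + 70uM acetyl-CoA → read fluorescence 0 and 20 min. Primary qHTS; fluorescent artifacts likely.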
L3MBTL1 block – L3MBTL1 (human) inhibition. AlphaScreen L3MBTL1–H3K9me1 peptide binding. Q9Y468. actives 0.66% (n = 230,000). Potency, µM (titrated, usually from 57.1 µM), for the others: at the highest dose activity, negative = inhibition, usual class: inhibitors; note: nearly all actives have a fitted effect of over 60% in size
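L3MBTL1 50 nM + b-AHA-H3(1-15)K9me1 75 nM, 30 min RT; compound added, 30 min RT; streptavidin donor/Ni-chelate acceptor beads 10 ug/mL each final, 30 min RT dark; AlphaScreen read.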
RECQ1 inh – inhibitors of human RECQ1 DNA helicase; actives 0.54% (n = 240,000); Potency, µM (top dose mostly 57.3 µM), for inactives: top-dose activity, negative = inhibition, most hits filed as inhibitors; RECQ1 DNA unwinding, red fluorescence kinetic read; P46063;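 note: plate controls were vehicle for no effect and no enzyme for full effect; nearly all actives have a fitted effect of over 30% in size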
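50 nM RECQ1T1 preincubated 15 min with compound in Tris pH 8.0 buffer with MgCl2, DTT, Tween-20 and 2.5 ug/ml poly(dI-dC); started with 200 nM TAMRA/BHQ-2 forked duplex and 2 mM ATP. Unwinding read as fluorescence (525/598 nm), two reads 2 h apart.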
KDM4E inh – JMJD2E (human) inhibition. B2RXH2. JMJD2E catalytic domain, FDH-coupled NADH fluorescence (FDH is formaldehyde dehydrogenase). Potency, µM (top dose mostly 57.1 µM), for the others: top-dose activity change, negative = inhibition, actives largely listed as inhibitors. actives 1.6% (n = 230,000); active = well fitted inhibition curve with a large enough effect, not every such curve was filed as active; inconclusive = small, poorly fitted or top-dose-only effect, or another doubt; inactive = no such curve, though single readings can be large or run the other way;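 note: 0% = wells with enzyme and -100% = buffer wells without enzyme; nearly all actives have a fitted effect of over 50% in size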
An asterisk follows results filed as active; i = inactive; ? = inconclusive; · = no result shown; ! = not confirmed by another sample; [ ] = dose if it differs, or a comment. Many of the other results were omitted from the sample, so hits are more common in it than they were. Unless noted, calls come from the whole dose curve; as a rule, active = well fitted curve in the direction sought with a large enough effect; inconclusive = small, poorly fitted or top-dose-only effect, or another doubt; inactive = no such curve, though single readings can be large; an effect the other way counts as inactive or inconclusive. Unless noted, % is set by controls: 0 for no effect and ±100 for the full control effect; potency is the fitted concentration of half-maximal effect.

SMILES	APEX1 inh	BLM inh	GCN5L2 inh	L3MBTL1 block	RECQ1 inh	KDM4E inh
C=CC(=O)OCC(CC)CCCC (centres undefined)	1%	·	·	·	-3%	·
c1cc[n+]2c(c1)-c1cccc[n+]1CC2	20%	5%	39%	·	2%	·
C(=C/c1ccccc1)/CN1CCN(CCOC(c2ccccc2)c2ccccc2)CC1	-6%	-4%	-28%	·	i	-2%
CCN(CC)C(=O)/C(Cl)=C(\C)OP(=O)(OC)OC	·	-4%	5%	·	·	·
C/C1=C\[C@@H](C)C/C=C/[C@H]2[C@@H]3O[C@]3(C)[C@@H](C)[C@H]3[C@H](Cc4c[nH]c5ccccc45)NC(=O)[C@]32C(=O)/C=C/C(=O)[C@@H]1O	16µM*	-15%	-1%	?	i	-1%
C[C@H](CCC(=O)O)[C@H]1CC[C@H]2[C@@H]3CC[C@@H]4C[C@H](O)CC[C@]4(C)[C@H]3CC[C@]12C	?	?	25µM*!	1%	-29%	·
Cc1ccc(N2C(=O)NC(=O)/C(=C/c3cnc(-c4ccccc4)nc3)C2=O)cc1C	-5%	1%	1%	-1%	-9%	13µM*
CCOc1cccc(N2C(=O)/C(=C/c3ccco3)C(=O)NC2=S)c1	11µM*	28µM*	?	-92%	·	·
COc1cc(C(=O)N/N=C/c2ccc(OC(=O)N3CCOCC3)cc2)cc(OC)c1OC	2%	-11%	-3%	4%	7%	28µM*
CC(=O)NC1CCSC1=O (centres undefined)	-3%[21 µM]	·	·	·	·	·
CC1OC(C[N+](C)(C)C)CC1O (centres undefined)	-5%	·	-3%	1%	·	·
COc1ccc(C[C@H]2c3cc(OC)c(OC)cc3CCN2C)cc1OC	2%[21 µM]	-4%[21.4 µM]	8.9µM*	·	-11%[25.9 µM]	-22%[25.5 µM]
COc1ccc(CN2C(=O)NC(=O)/C(=C/c3ccc([N+](=O)[O-])s3)C2=O)cc1	?	-22%	?	28µM*	32µM*	25µM*
COc1ccc(Cn2c(O)c(/C=N/NC(=O)c3ccncc3)c(=O)[nH]c2=O)cc1	-6%	-4%	-29%	-8%	-9%	7.9µM*
O=C1NC(=O)N(CCc2ccc(F)cc2)C(=O)/C1=C/c1ccco1	10µM*	-20%	28µM*	·	28µM*	-15%
c1ccc2c(c1)c1cc[n+]2CCCCC[n+]2ccc(c3ccccc32)NCCCCCN1	1%	104%	0%	·	35%	·
CCN(CC)c1ccc(/C=C2/C(=O)NC(=O)N(Cc3ccco3)C2=O)cc1	?	-1%	1%	?	32µM*	-26%
CC(=O)OC1CC2C(C)(C)C(O)C=C[C@@]2(C)C2CC[C@]3(C)C(=CC(=O)OC3c3ccoc3)[C@]12C (some centres undefined)	-2%	1%	-16%	·	-9%	-6%
COc1ccc(N2C(=O)NC(=O)/C(=C\c3ccc([N+](=O)[O-])s3)C2=O)cc1	?	-18%	-20%	22µM*	?	25µM*
Cc1cc(/C=C2\C(=O)NC(=O)N(c3ccc(Br)cc3)C2=O)c(C)n1-c1cc(C(=O)O)cc(C(=O)O)c1	-32%	6%	-4%	·	·	·
C/C(=N\NC(=O)c1ccccc1)c1c(O)n(Cc2ccccc2)c(=O)[nH]c1=O	-6%	7%	?	·	-6%	25µM*
CCC(=O)N1CC(=O)Nc2ccc(C)cc2C1c1ccc(F)cc1 (centres undefined)	·	0%	-4%	·	·	·
c1cc2c(cc1[C@H]1OC[C@@H]3[C@H]1CO[C@H]3c1ccc3c(c1)OCO3)OCO2	-5%	-3%	·	·	i	-15%
ClC(Cl)=C(Cl)Cl	5%	·	·	·	3%	·
C=C/C(=C/C(=O)C[C@H](C)C[C@@H](C)CC[C@H](O)[C@H](C)C(=O)C[C@@H](O)[C@H](C)[C@@H](C)OC(=O)C[C@@H](O)C1=C(C)C(=O)OC1=O)CC	-4%[12.4 µM]	-17%[12.4 µM]	3.2µM*	·	i[11.5 µM]	·
SMILES	APEX1 inh	BLM inh	GCN5L2 inh	L3MBTL1 block	RECQ1 inh	KDM4E inh
Cc1ccccc1CN1C(=O)C(C)N=C(c2ccccc2)c2ccccc21 (centres undefined)	·	-2%	-7%	·	·	·
Cn1cccc1/C=C1\C(=O)NC(=O)N(CCC2=CCCCC2)C1=O	-7%	-2%	40%	-3%	40µM*	2%
O=C(O)c1ccccc1O	-6%	-3%	?	15%	-3%	?
On1ccccc1=S	7%	·	13µM*	0%	·	·
CN1C(=O)C(=Cc2ccc(OCC(=O)Nc3ccccc3)cc2)C(=O)N(C)C1=O	1%	2%	-6%	·	·	·
CC(C)c1ccc(N2C(=O)NC(=O)/C(=C\c3cnc(-c4ccccc4)nc3)C2=O)cc1	6%	1%	-9%	-3%	i	20µM*
CSCC[C@H](NC(=O)[C@H](Cc1ccccc1)NC(=O)CNC(=O)CNC(=O)[C@@H](N)Cc1ccc(O)cc1)C(=O)O	-1%	·	6%	·	i	·
Cc1ccccc1-c1cncnc1NCCc1cnc[nH]1	0%	4%	-4%	·	-2%	-4%
NC1C=CC=C(C(=O)O)C1 (centres undefined)	13µM*!	·	?	·	-13%	-7%
O=[N+]([O-])c1cc(S(=O)(=O)c2ccc(O)c([N+](=O)[O-])c2)ccc1O	?	40%	-3%	10µM*	-15%	-1%
Cc1ccc(N2C(=O)NC(=O)/C(=C\c3ccsc3)C2=O)cc1C	0%	7%	7%	11%	-18%	-9%
Cc1nc(Cl)sc1C(=O)Nc1ccc2ccccc2c1	17%	-1%	-7%	14%	i	?
CCCCCCC(=O)OC1CC(C)(C)NC(C)(C)C1	-2%	-1%	-29%	·	-12%	·
[O]=[Cr](=[O])([OH])[O][Cr](=[O])(=[O])[OH]	25µM*!	1µM*	?	·	13µM*	·
COC(=O)[C@H]1[C@@H](c2ccccc2)[C@@]2(c3ccccc3)Oc3ccccc3[C@@]1(O)[C@@H]2O	29%[12.4 µM]	1%[12.4 µM]	·	·	5%[11.5 µM]	·

Assay outcomes from PubChem BioAssay.
